Assay results taken from PubChem BioAssay (NCI).
The panel holds about 79,000 compounds, 15% with a hit somewhere; the sample as a whole holds those more often. A number with no mark means an inactive call. Calls of active or inactive are those of the source. Rule as the data show it: active = growth inhibition above about 70%; inactive = the rest.

Key:
[1] = NCI Yeast Anticancer Drug Screen. Data for the rad50 strain (AID 155);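 also: 0% = growth of vehicle-only cultures of the same strain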; conditions: S. cerevisiae rad50 strain growth inhibition; at 50.0 µM; stronger effect = higher value
Summary of the method: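 Relative growth inhibition (compound vs vehicle) was measured in yeast with a defined repair-gene alteration.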

[2] = NCI Yeast Anticancer Drug Screen. Data for the mec2-1 strain (AID 157); conditions: S. cerevisiae mec2-1 strain, at 50.0 µM, stronger effect = higher value
Summary of the method: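 Cells of the genetically defined mec2-1 yeast strain are incubated with test compound. Inhibition of growth is calculated against vehicle-treated controls.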

[3] = NCI Yeast Anticancer Drug Screen. Data for the sgs1 mgt1 strain (AID 161);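 also: 0% = growth of cultures given vehicle only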; conditions: S. cerevisiae sgs1 mgt1 strain, at 50.0 µM, stronger effect = higher value
Summary of the method: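 Mutant yeast exposed to compound; growth scored against vehicle-only wells.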

[4] = NCI Yeast Anticancer Drug Screen. Data for the cln2 rad14 strain (AID 165);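 also: 0% = growth equal to vehicle treated cultures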; conditions: S. cerevisiae cln2 rad14 strain, at 50.0 µM, stronger effect = higher value
Summary of the method: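 The screen exposed genetically defined yeast (cln2 rad14) to test compounds and scored growth inhibition relative to vehicle-treated controls.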

[5] = NCI Yeast Anticancer Drug Screen. Data for the bub3 strain (AID 167); conditions: S. cerevisiae bub3 mutant strain, at 50.0 µM, stronger effect = higher value
Summary of the method: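 Screening used yeast with an engineered genetic alteration affecting cell cycle control. Compound-exposed cultures were compared with vehicle cultures, and reduced growth was taken as inhibition.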

[6] = NCI Yeast Anticancer Drug Screen. Data for the mlh1 rad18 strain (AID 175); conditions: S. cerevisiae mlh1 rad18 strain growth inhibition; at 50.0 µM; stronger effect = higher value
Summary of the method: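 Compound-treated yeast growth, normalised to vehicle controls. Strain bears defined DNA repair mutations.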

| SMILES | growth inhibition [1] [%] | growth inhibition [2] | growth inhibition [3] | growth inhibition [4] | growth inhibition [5] | growth inhibition [6] |
| --- | --- | --- | --- | --- | --- | --- |
| CS/C1=C(\c2ccc(C)cc2)N(c2ccccc2)C(=O)C(=O)N(c2ccccc2)/C(c2ccc(C)cc2)=C(/SC)SS1 | 12.2 | -27.1% | 2.9% | 3% | 8% | 12.5% |
| Cc1cccc(NC(=O)c2c(Br)c(Br)c(Br)c(Br)c2C(=O)O)c1C | 26.9 | -18% | 12.7% | 2.85% | 5.4% | -4.3% |
| O=c1[nH]cc(NS(=O)(=O)O)c(=O)[nH]1 | -2.15 | -5.4% | 6.5% | 1.45% | 2.95% | -0.55% |
| O=C(Nc1cccc2ccccc12)OC1CCCC1 | 1.2 | -12.4% | -14.4% | -53.7% | 6.35% | -28.6% |
| COC(=O)C1c2ccoc2CC2C1C(O)C(O)C1C(C)(C)CCCC21C (stereo unspecified) | 57.5 | 88.6% (active) | 77.8% (active) | 72% (active) | 81.6% (active) | 92.5% (active) |
| OCC1CCCC(n2cnc3c(=S)nc[nH]c32)O1 (stereo unspecified) | -8.4 | -21.8% | -20.2% | -10.7% | -42.2% | 6.4% |
| CCN(CC)CC[n+]1ccc2c(C)c3[nH]c4ccccc4c3c(C)c2c1 | 37.8 | -2.65% | -4.1% | 3.3% | 31.3% | 15.9% |
| Brc1cccc(C2SCc3nc4ccccc4n32)c1 (stereo unspecified) | 33 | 16.9% | 37.2% | 19.9% | 19.2% | 21.4% |
| CC(C)CC(CC(C)C)=NNC(N)=O | 17.3 | 23% | 9.05% | 18.9% | 7% | 24.4% |
| C=CCCCOC(C)=O | 5.1 | -10.9% | 12.5% | 4% | 11.9% | 1.8% |
| S=C1CC(c2ccc(Cl)cc2)Sc2ccccc2N1 (stereo unspecified) | -24.9 | -5.6% | -9.4% | -0.95% | -6.85% | -31.4% |
| COc1ccc(CSc2nc3ccccc3nc2-c2cccs2)cc1 | -16.2 | -39.2% | -43.8% | -1.35% | -24.9% | -54.8% |
| CNC(=O)C1CCC(=O)N1CN(C(C)=O)c1ccccc1 (stereo unspecified) | 3.85 | 13.9% | -12.9% | 13.7% | -13.9% | -63.5% |
| CCCN(CCC)S(=O)(=O)c1ccc(NC(=O)Oc2cc(C)ccc2C(C)C)cc1 | 32.5 | 1.75% | 24.2% | 21.5% | -5.25% | 14.8% |
| CC1CN(C(=S)Nc2ccccc2)CCN1C(=S)Nc1ccccc1 (stereo unspecified) | -9 | 8.7% | 6.3% | -42.9% | 0.5% | -7.6% |
| c1ccc(CC2(Cc3ccccc3)SCCS2)cc1 | -11.7 | 8.45% | 6.55% | 1.15% | -0.6% | -6.05% |
| CS/N=C(\c1ccccc1)N1CCOCC1 | -38.2 | -5.7% | -4.95% | -21.1% | 4.25% | 5.2% |
| CCCCn1c(N)n[nH]c1=S | 20.5 | 8.55% | 1.55% | -52.5% | -7.25% | -5.9% |
| O=C1C(n2ccc(=O)[nH]c2=O)CCN1CCCl (stereo unspecified) | 0.2 | 1.35% | 2.65% | -23.5% | 14.1% | 12.5% |
| COC(=O)c1ccc(OC(=O)Nc2ccc(SC)cc2)cc1 | 3.2 | 40.5% | 25.4% | -3.4% | 34.2% | 11.7% |
| CC(=O)Nc1c(C)cccc1F | 2.35 | 6.45% | -3.95% | 12.1% | 3.3% | -12.4% |

| SMILES | growth inhibition [1] [%] | growth inhibition [2] | growth inhibition [3] | growth inhibition [4] | growth inhibition [5] | growth inhibition [6] |
| --- | --- | --- | --- | --- | --- | --- |
| COc1ccc(C(=O)/C=C/c2ccncc2)cc1OC | 41.8 | 38.4% | 51.5% | 5.55% | 32.5% | 36.9% |
| CC(=O)C(C)CO (stereo unspecified) | 14.2 | -21.1% | 5.5% | 8.55% | 9.2% | 13.7% |
| CC(=O)CC(=O)Nc1ccc(NC(=O)CC(C)=O)cc1 | -13.5 | -30.9% | -21.1% | -0.55% | -23.5% | -15.9% |
| Clc1ccc(/C=C/c2nc3ccccc3s2)cc1Cl | -13.8 | -23.6% | 3.1% | 9.95% | 27.2% | -16.2% |
| [NH-]c1ncnc2c1N=C[N+]2=CC=CCO | -1.6 | -17% | -19.7% | -7.6% | -28.4% | -10.7% |
| COC(=O)CCSC(=S)NCc1ccccc1 | -14.4 | -30.1% | -20% | -222% | -3.45% | -12.7% |
| Cc1c(C)c(C)c(S(=O)(=O)NCCNS(=O)(=O)c2c(C)c(C)c(C)c(C)c2C)c(C)c1C | 5.7 | -16.4% | -0.7% | 15.3% | -2.5% | 1.7% |
| CCOC(=O)CCC[n+]1cccc(C#N)c1 | 3.3 | 1.4% | 2% | -3.35% | -3.15% | -1.35% |
| COC(=O)c1cnc2nc(N3CCOCC3)[nH]n2c1=O | 8.3 | -0.3% | -1.25% | 4.1% | -4.7% | -10.5% |
| Nc1cc([N+](=O)[O-])ccc1-c1ccc([N+](=O)[O-])cc1 | 3.25 | -2.2% | 8.1% | 10.2% | 15.2% | -8.85% |
| C=CCC1(C)C=C(C)C(=O)C(C)=C1 | -6.05 | -7% | 18.6% | 2.55% | 16.2% | 15.1% |
| O=C1CCCc2ccc([N+](=O)[O-])c(O)c21 | 11 | 10.1% | -2.55% | 4.4% | 9.8% | 8.65% |
| CCOC(=O)Nc1cc(Nc2ccc(Cl)cc2)c2nc(-c3ccc(Cl)cc3)c(-c3ccc(Cl)cc3)nc2n1 | 44.7 | -0.9% | 36.1% | 20.9% | -0.75% | 8.8% |
| CCC(SC(CC)(CC(C)C)C(N)=O)C(N)=O (stereo unspecified) | 4.1 | -5.65% | 15.8% | -53% | 6.9% | -14.4% |
| [Cl][Bi]([O]c1ccccn1)[O]c1ccccn1 | 9.9 | -1.55% | -13.4% | 17.4% | 28.6% | -25.8% |
| c1ccc2c(c1)[nH]c1ccccc12 | -30.9 | -15.9% | 1.65% | -3.05% | -5.5% | 7.05% |
| CN(CC(=O)C(O)C(O)C(O)CO)c1ccccc1 (stereo unspecified) | -10.4 | -8.75% | -7.6% | -16.1% | -2.6% | -9.7% |
| O=c1cc(O)n2ncnc2[nH]1 | -4.3 | -23.6% | -21.8% | 3.05% | -12.6% | 9% |
| Cc1cn(C2CC(O)C(CO)O2)c(=O)nc1NCc1cccs1 (stereo unspecified) | 0.8 | 2% | -8.55% | -9.15% | -4.55% | 2.95% |
| COC1C(=O)c2ccccc2N1C(C)=O (stereo unspecified) | 7.85 | -2.25% | -7.6% | -18.2% | -6.85% | 1.15% |
